# Experimental data as given in ChEMBL document CHEMBL1157539, “Thousands of chemical starting points for antimalarial lead identification” (Nature, 2010).
# Test system: Plasmodium falciparum
# Assay: GSK_TCMDC: Inhibition of Plasmodium falciparum 3D7 in whole red blood cells, using parasite LDH activity as an index of growth. Test compounds present at 2uM
# Assay type: functional
row,Structure (SMILES),Inhibition [%]
1,CCCN(CCC)C(=O)c1cc(C(=O)N[C@@H](Cc2ccccc2)[C@H](O)CNCc2cccc(C(F)(F)F)c2)cc(N2CCCCS2(=O)=O)c1,99
2,Br.CCCC1N=C(N)N=C(N)N1c1ccc(C)c(C)c1 (configuration not stated),95
3,Cc1cc(NC2CCCC2)nc(Nc2ccc(F)cc2)n1,100
4,Cc1ccc(NC(=O)c2cc(S(=O)(=O)NC(C)(C)C)ccc2C)nc1,86
5,O=C(Nc1ccc(Oc2ccccc2)cc1)N1CCC(CCN2CCC(c3c[nH]c4ccccc34)CC2)CC1,100
6,CC(C)c1cc(Oc2c(I)cc(CCNCc3ccccc3)cc2I)ccc1O.Cl,95
7,CC(=O)Nc1ccc(OCCN(CC(C)C)c2ccc(C(F)(F)F)c(C#N)c2)c(Cl)c1,96
8,COc1cccc(-c2nn(C)c3sc(C(=O)NCCN4CCN(c5ccccc5F)CC4)cc23)c1,85
9,O=C(NCC1CCN(CCN2CCC(c3cn(CCO)c4ccccc34)CC2)CC1)c1ccc(-c2ccc(C(F)(F)F)cc2)cc1,100
10,COc1ccc(-c2cccc(NC(=O)c3ccc(Cl)cc3)c2)cc1CN1CCCC1.O=C(O)C(F)(F)F,97
11,CCn1c(C=Cc2cc(Br)ccc2O)nc2ccccc2c1=O,95
12,CCN1C(=O)N(CCC(C)C)C2(CCN(Cc3ccc(OC)cc3O)CC2)C1=O,89
13,Cc1cnc(C(=O)Nc2cccc(-c3ccc(-c4nc5cc(C(F)(F)F)ccc5[nH]4)s3)c2)cn1,86
14,CCCC[C@H](NC(=O)OC(C)(C)C)C(=O)Nc1ccc(Cc2ccc(NC(=O)[C@H](CCCC)NC(=O)OC(C)(C)C)cc2)cc1,95
15,COc1ccc(NC(=O)[C@H](Cc2ccccc2)Nc2cc(C)nc(NCCOc3ccccc3)n2)cc1.O=C(O)C(F)(F)F,98
16,O=C(C=Cc1ccccc1)Nc1ccc(C#CC=Cc2ccc(NC(=O)C=Cc3ccccc3)cc2)cc1,100
17,O=C(Nc1ccc2c(ccn2C2CCCN(Cc3cc(F)cc(F)c3F)CC2)c1)c1ccco1 (configuration not stated),89
18,CN1CCN(Cc2nc(-c3ccc4c(Nc5ccc(Oc6ccccc6)cc5)ccnc4c3)cs2)CC1,100
19,CC1CCN(Cc2c(O)ccc3c(O)c(-c4nc5ccccc5s4)c(=N)oc23)CC1,98
20,Cc1cc(N2CCCC2)nc(Nc2ccc(NC(=O)c3ccc4c(c3)OCO4)cc2)n1,100
21,COc1ccccc1CN1CCC(NC(=O)c2ccc(-c3cccc(Cl)c3)s2)CC1.O=C(O)C(F)(F)F,84
22,CN(C)CCCn1c(C(=O)OC(c2ccccc2)c2ccccc2)cc2cc(OCc3ccccc3)ccc21,82
23,CC(C)C[C@H](NC(=O)[C@H](Cc1ccccc1)NC(=O)CCN1C(=O)COc2ccc(C(=O)O)cc21)C(=O)NC(CC1CCCCC1)C(O)CC(=O)NCCCn1ccnc1.Cl.O (some centres not stated),99
24,COc1cc(C(=O)NCc2nn(CCN3CCC(N4CCCC4)CC3)cc2-c2ccc(Cl)c(Cl)c2)cc(OC)c1OC,97
25,CCOc1cc(CC)ccc1C1CCN(CCCCNC(=O)c2ccc(NC(=O)c3ccc(Cl)cc3)cc2)CC1.Cl,100
26,CCCCN(C)CC#Cc1ccc(-c2ccc3[nH]c(C)c(Br)c(=O)c3c2)cn1,98
27,Cc1ccc2c(c1)NCC21CCN(C[C@@H](O)C2CCN(c3cc(C#N)ccn3)CC2)CC1C (some centres not stated),90

# Test system: Plasmodium falciparum
# Assay: GSK_TCMDC: Inhibition of Plasmodium falciparum Dd2 in whole red blood cells, using parasite LDH activity as an index of growth. Test compounds present at 2uM
# Assay type: functional
row,Structure (SMILES),Inhibition [%]
1,O=C(O)C(F)(F)F.O=C1CCCN1CCCNCc1cccc(-c2cccc(-c3nc4cc(C(F)(F)F)ccc4[nH]3)c2)c1,90
2,O=C(Nc1ccc(Cl)cc1F)NC1CCN(CCCCCNC(=O)C2CC2c2ccc(Cl)c(Cl)c2)CC1 (configuration not stated),27
3,NC1=NC(c2ccccc2)(c2ccccc2)C(=O)N1Cc1ccc(-c2ccncc2)cc1.O=CO,74
4,COc1ccccc1C1CCN(C2CCC(NC(=O)c3cc4ccccc4[nH]3)CC2)CC1 (configuration not stated),7
5,CCc1c[nH]c2c(N3CCCS3(=O)=O)cc(C(=O)N[C@@H](Cc3ccccc3)[C@H](O)CNC(C)(C)c3cccc(C(F)(F)F)c3)cc12.O=CO,99
6,CCNc1cc(C(=O)N[C@@H](Cc2ccccc2)[C@H](O)CNC(CC)c2cccc(Cl)c2)cc(N2CCCC2=O)c1.Cl (some centres not stated),99
7,Cc1[nH]c2ccc(NS(C)(=O)=O)cc2c1C1CCN(CCC2CCN(C(=O)/C=C/c3ccc(Cl)c(Cl)c3)CC2)CC1,94
8,c1ccc2[nH]c(-c3ccc(-c4ccc(CN5CCCCC5)cc4)s3)nc2c1,69
9,CCOC(=O)c1c(CN2CCCC2)n(-c2ccccc2)c2cc(Br)c(O)cc12,53
10,N=C(N)Nc1nc(-c2cccc(NC(=O)NCc3cccc4ccccc34)c2)cs1,32
11,COc1ccc(C2N=C(N)N=C(N)N2OCc2ccccc2)cc1OC.Cl (configuration not stated),2
12,c1cncc(Oc2ccc(Nc3ccnc4cc(-c5cccc(CN6CCOCC6)c5)ccc34)cc2)c1,100
13,Cc1nc(O)c2c(ccc3ccc(CNc4ccc(C(=O)N[C@@H](CCC(=O)O)C(=O)O)c(F)c4)cc32)n1,96
14,CCCN(CCC)C(=O)c1cc(C(=O)N[C@@H](Cc2ccccc2)[C@H](O)CNCc2cccc(C(F)(F)F)c2)cc(N2CCCCS2(=O)=O)c1,74
15,Br.CCCC1N=C(N)N=C(N)N1c1ccc(C)c(C)c1 (configuration not stated),0
16,Cc1cc(NC2CCCC2)nc(Nc2ccc(F)cc2)n1,74
17,Cc1ccc(NC(=O)c2cc(S(=O)(=O)NC(C)(C)C)ccc2C)nc1,80
18,O=C(Nc1ccc(Oc2ccccc2)cc1)N1CCC(CCN2CCC(c3c[nH]c4ccccc34)CC2)CC1,36
19,CC(C)c1cc(Oc2c(I)cc(CCNCc3ccccc3)cc2I)ccc1O.Cl,54
20,CC(=O)Nc1ccc(OCCN(CC(C)C)c2ccc(C(F)(F)F)c(C#N)c2)c(Cl)c1,95

row,Structure (SMILES),Inhibition [%]
1,COc1cccc(-c2nn(C)c3sc(C(=O)NCCN4CCN(c5ccccc5F)CC4)cc23)c1,40
2,O=C(NCC1CCN(CCN2CCC(c3cn(CCO)c4ccccc34)CC2)CC1)c1ccc(-c2ccc(C(F)(F)F)cc2)cc1,100
3,COc1ccc(-c2cccc(NC(=O)c3ccc(Cl)cc3)c2)cc1CN1CCCC1.O=C(O)C(F)(F)F,52
4,CCn1c(C=Cc2cc(Br)ccc2O)nc2ccccc2c1=O,95
5,CCN1C(=O)N(CCC(C)C)C2(CCN(Cc3ccc(OC)cc3O)CC2)C1=O,77
6,Cc1cnc(C(=O)Nc2cccc(-c3ccc(-c4nc5cc(C(F)(F)F)ccc5[nH]4)s3)c2)cn1,14
7,CCCC[C@H](NC(=O)OC(C)(C)C)C(=O)Nc1ccc(Cc2ccc(NC(=O)[C@H](CCCC)NC(=O)OC(C)(C)C)cc2)cc1,71
8,COc1ccc(NC(=O)[C@H](Cc2ccccc2)Nc2cc(C)nc(NCCOc3ccccc3)n2)cc1.O=C(O)C(F)(F)F,25
9,O=C(C=Cc1ccccc1)Nc1ccc(C#CC=Cc2ccc(NC(=O)C=Cc3ccccc3)cc2)cc1,3
10,O=C(Nc1ccc2c(ccn2C2CCCN(Cc3cc(F)cc(F)c3F)CC2)c1)c1ccco1 (configuration not stated),94
11,CN1CCN(Cc2nc(-c3ccc4c(Nc5ccc(Oc6ccccc6)cc5)ccnc4c3)cs2)CC1,99
12,CC1CCN(Cc2c(O)ccc3c(O)c(-c4nc5ccccc5s4)c(=N)oc23)CC1,99
13,Cc1cc(N2CCCC2)nc(Nc2ccc(NC(=O)c3ccc4c(c3)OCO4)cc2)n1,67
14,COc1ccccc1CN1CCC(NC(=O)c2ccc(-c3cccc(Cl)c3)s2)CC1.O=C(O)C(F)(F)F,9
15,CN(C)CCCn1c(C(=O)OC(c2ccccc2)c2ccccc2)cc2cc(OCc3ccccc3)ccc21,85
16,CC(C)C[C@H](NC(=O)[C@H](Cc1ccccc1)NC(=O)CCN1C(=O)COc2ccc(C(=O)O)cc21)C(=O)NC(CC1CCCCC1)C(O)CC(=O)NCCCn1ccnc1.Cl.O (some centres not stated),0
17,COc1cc(C(=O)NCc2nn(CCN3CCC(N4CCCC4)CC3)cc2-c2ccc(Cl)c(Cl)c2)cc(OC)c1OC,0
18,CCOc1cc(CC)ccc1C1CCN(CCCCNC(=O)c2ccc(NC(=O)c3ccc(Cl)cc3)cc2)CC1.Cl,58
19,CCCCN(C)CC#Cc1ccc(-c2ccc3[nH]c(C)c(Br)c(=O)c3c2)cn1,93
20,Cc1ccc2c(c1)NCC21CCN(C[C@@H](O)C2CCN(c3cc(C#N)ccn3)CC2)CC1C (some centres not stated),79
